In PubChem BioAssay (NCATS) one finds Potency, activation and activity change, negative = inhibition data, which are given here for 21 molecules.

Experiment [1] concerns the target Rap guanine nucleotide exchange factor 3 (Homo sapiens) (UniProt O95398). Kind of experiment: Confirmatory qHTS for antagonist of cAMP-regulated guanine nucleotide exchange factor 3 (EPAC1) (AID 1645880).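 For activity, negative = inhibition: plate controls were DMSO only for no effect and full effect of the ATA control for full effect.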 Note: nearly all actives have a fitted effect of over 55% in size. Note: potency is the fitted concentration of half-maximal effect. To be noted: EPAC1 Rap1B-BODIPY-GDP exchange, fluorescence; activity, negative = inhibition: at 115 µM (top of the series). In a few lines:
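Nucleotide exchange uses 100 nM EPAC1, 250 nM RAP1B-BODIPY-GDP and 50 uM GDP, with compounds in a concentration-titration series. After 5 min at room temperature, fluorescence (480 nm ex/540 nm em) is read every 5 min for 30 min. Data are normalized to control ATA and DMSO.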
On the technique in general: Quantitative high-throughput screening tests each substance at several concentrations.

Experiment [2] has the same target. Kind of experiment: Confirmatory qHTS for agonist of cAMP-regulated guanine nucleotide exchange factor 3 (EPAC1) (AID 1645881).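 Note: EPAC1 catalysed release of BODIPY-GDP from Rap1B seen as fluorescence loss; 100% = effect of cAMP agonist control; nearly all actives have a fitted effect of over 75% in size.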
The target of experiment [3] is Rap guanine nucleotide exchange factor 4 (Homo sapiens) (UniProt Q8WZA2). Kind of experiment: Confirmatory qHTS for agonist of cAMP-regulated guanine nucleotide exchange factor 4 (EPAC2) (AID 1645884).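 Note: nucleotide exchange releases bodipy-GDP from Rap1 and this lowers its fluorescence; % is set by controls: 0 for no effect and ±100 for the full control effect; nearly all actives have a fitted effect of over 65% in size.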
For experiment [4], the target named is Rap guanine nucleotide exchange factor 3 (Homo sapiens) (UniProt O95398). Kind of experiment: Counterscreen qHTS for antagonist of cAMP-regulated guanine nucleotide exchange factor 3 (EPAC1) (AID 1645888).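 Note: fluorescence loss as bound BODIPY-GDP is released from Rap1B; % of control where 0% means no effect.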 In a few lines:
(§1)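 Rap1B–BODIPY-GDP (250 nM) with 50 uM GDP; compounds pin-transferred to 9.74 nM–152 uM final (activator) or from 7.32 nM upwards (inhibitor). Fluorescence Ex/Em 480/540 nm read at 5 and 30 min, then after adding cAMP or buffer, at room temperature.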
A general note: The purpose of a counterscreen is to sort out artefacts and off-target activity.

For experiment [5] the target is unchanged. Kind of experiment: Counterscreen qHTS for agonist of cAMP-regulated guanine nucleotide exchange factor 3 (EPAC1) (AID 1645889). For activation: % of control where 0% means no effect. Note: nearly all actives have a fitted effect of over 40% in size. Note: potency is the fitted concentration of half-maximal effect. In a few lines: as §1

Molecules are shown by their SMILES. Inconclusive results are not listed. Unmarked numbers belong to inactive results. Active and inactive are the calls of the source. Calls come from the whole dose curve; as a rule, active = well fitted curve in the direction sought with a large enough effect; inconclusive = small, poorly fitted or top-dose-only effect, or another doubt; inactive = no such curve, though single readings can be large; an effect the other way counts as inactive or inconclusive.

Chain of Rap guanine nucleotide exchange factor 4 (Homo sapiens) (Q8WZA2 whole entry, looked up): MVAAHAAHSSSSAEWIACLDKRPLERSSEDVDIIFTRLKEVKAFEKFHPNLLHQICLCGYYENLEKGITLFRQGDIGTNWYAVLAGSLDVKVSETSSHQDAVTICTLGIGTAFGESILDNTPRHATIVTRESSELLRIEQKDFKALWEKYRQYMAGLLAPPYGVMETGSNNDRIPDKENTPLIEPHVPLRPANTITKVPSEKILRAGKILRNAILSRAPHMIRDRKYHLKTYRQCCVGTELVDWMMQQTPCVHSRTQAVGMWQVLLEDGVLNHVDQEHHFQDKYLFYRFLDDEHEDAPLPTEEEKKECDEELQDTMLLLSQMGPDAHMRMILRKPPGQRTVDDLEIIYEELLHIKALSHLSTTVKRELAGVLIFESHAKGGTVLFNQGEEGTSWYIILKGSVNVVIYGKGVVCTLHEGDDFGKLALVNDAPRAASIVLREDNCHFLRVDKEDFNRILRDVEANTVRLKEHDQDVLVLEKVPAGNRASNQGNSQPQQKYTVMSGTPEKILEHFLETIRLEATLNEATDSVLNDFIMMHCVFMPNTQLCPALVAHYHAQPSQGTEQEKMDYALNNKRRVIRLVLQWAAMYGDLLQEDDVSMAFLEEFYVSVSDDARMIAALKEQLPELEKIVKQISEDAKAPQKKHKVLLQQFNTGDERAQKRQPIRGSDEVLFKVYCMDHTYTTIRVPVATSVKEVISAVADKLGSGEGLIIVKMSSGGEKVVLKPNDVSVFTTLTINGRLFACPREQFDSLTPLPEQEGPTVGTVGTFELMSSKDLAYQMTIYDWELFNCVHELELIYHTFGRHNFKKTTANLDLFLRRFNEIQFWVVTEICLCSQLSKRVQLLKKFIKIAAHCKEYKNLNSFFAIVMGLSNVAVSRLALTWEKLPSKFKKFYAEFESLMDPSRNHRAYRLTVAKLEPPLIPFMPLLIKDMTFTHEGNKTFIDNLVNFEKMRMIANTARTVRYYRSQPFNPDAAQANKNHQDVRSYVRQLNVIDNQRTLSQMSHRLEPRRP
Chain of Rap guanine nucleotide exchange factor 3 (Homo sapiens) (O95398 whole entry, looked up): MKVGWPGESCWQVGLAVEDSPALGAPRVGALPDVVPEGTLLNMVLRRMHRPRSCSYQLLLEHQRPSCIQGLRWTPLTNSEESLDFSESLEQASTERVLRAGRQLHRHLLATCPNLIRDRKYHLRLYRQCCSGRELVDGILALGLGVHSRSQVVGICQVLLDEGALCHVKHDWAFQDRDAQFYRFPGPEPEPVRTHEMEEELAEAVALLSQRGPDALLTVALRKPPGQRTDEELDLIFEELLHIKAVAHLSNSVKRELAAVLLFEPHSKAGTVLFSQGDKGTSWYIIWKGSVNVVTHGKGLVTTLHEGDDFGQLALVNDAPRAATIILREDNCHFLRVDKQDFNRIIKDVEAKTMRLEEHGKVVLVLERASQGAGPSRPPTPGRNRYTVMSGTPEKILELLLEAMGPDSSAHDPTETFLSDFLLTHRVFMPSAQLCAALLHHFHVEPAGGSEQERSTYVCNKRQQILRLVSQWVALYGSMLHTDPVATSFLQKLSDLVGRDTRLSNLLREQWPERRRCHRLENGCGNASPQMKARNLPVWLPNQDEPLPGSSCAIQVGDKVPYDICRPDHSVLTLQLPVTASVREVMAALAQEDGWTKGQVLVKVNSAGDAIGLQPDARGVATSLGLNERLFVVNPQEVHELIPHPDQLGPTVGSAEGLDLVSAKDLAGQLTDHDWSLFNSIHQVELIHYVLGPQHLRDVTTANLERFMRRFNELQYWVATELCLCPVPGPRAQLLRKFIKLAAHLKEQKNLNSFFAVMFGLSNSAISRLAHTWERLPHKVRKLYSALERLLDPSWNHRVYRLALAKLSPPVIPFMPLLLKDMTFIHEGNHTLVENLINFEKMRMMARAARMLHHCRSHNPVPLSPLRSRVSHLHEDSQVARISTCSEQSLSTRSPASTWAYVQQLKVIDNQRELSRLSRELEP

For `CC(=O)CCc1oc2ccccc2c1-c1ccccc1`, the Potency result in experiment [1] and in experiment [2] was “inactive” each time. The activation in experiment [3] was 6.69% [at 17.1 µM, percent relative to cAMP agonist control]; in experiment [5], -0.404% [at 30.8 µM]. The activity change, negative = inhibition in experiment [4] is -10.9% [at 30.8 µM].
For the molecule `Cc1ccc(S(=O)(=O)NN2C(=O)/C(=C/c3cccc(F)c3)SC2=S)cc1`, the Potency in experiment [1] was 23.9 µM (active). The Potency result in experiment [2], in experiment [3], in experiment [4] and in experiment [5] was “inactive” in each case.
`COCCN(CCOC)Cc1cc(=O)oc2cc(C)c(Cl)cc12`: the Potency entry in experiment [1], in experiment [2], in experiment [3], in experiment [4] and in experiment [5] was “inactive” throughout.
With `CCC1SC2=NC(C)=C(C(=O)OC)C(c3cccs3)N2C1=O` (stereo not given), the Potency entry in experiment [1] and in experiment [2] was “inactive” each time. The activation was -2.13% [at 17.1 µM, percent relative to cAMP agonist control] in experiment [3] and 5.87% [at 30.8 µM] in experiment [5]. The activity change, negative = inhibition in experiment [4] is -9.77% [at 30.8 µM].
Turning to `Cc1cc(C)c2sc(N(CCCN(C)C)C(=O)c3ccc(S(=O)(=O)N(C)C4CCCCC4)cc3)nc2c1`, the Potency result in experiment [1], in experiment [2], in experiment [3], in experiment [4] and in experiment [5] was “inactive” in each case.
With `CCOC(=O)C1CCCCN1Cc1cccc(Oc2ccccc2)c1` (stereo not given), the Potency result in experiment [1] and in experiment [2] was “inactive” throughout. The activation was 6.17% [at 17.1 µM, percent relative to cAMP agonist control] in experiment [3] and 29% [at 30.8 µM] in experiment [5]. In addition, the activity change, negative = inhibition in experiment [4] was -24.9% [at 30.8 µM].
As to `Cc1nnc(SCC(=O)Nc2sccc2C#N)s1`, the Potency result in experiment [1], in experiment [2], in experiment [3] and in experiment [4] was “inactive” each time. For the same molecule, the Potency in experiment [5] was 0.0178 µM (active).
For `COc1ccc(OC)c(NC2c3ccccc3C(=O)N2c2cccnc2)c1` (stereo not given), the Potency entry in experiment [1], in experiment [2], in experiment [3], in experiment [4] and in experiment [5] was “inactive” throughout.
For the molecule `O=C(CN1CCCC1)Nc1ccccc1Sc1ccc(Cl)cc1`, the Potency result in experiment [1], in experiment [2], in experiment [3], in experiment [4] and in experiment [5] was “inactive” each time.
As for `O=C(Cc1ccc(Br)cc1)N(Cc1ccccc1)c1ccccn1`, the Potency entry in experiment [1], in experiment [2], in experiment [3], in experiment [4] and in experiment [5] was “inactive” each time.
Take `O=C(CN1C(=O)N/C(=C\c2ccccc2OCc2ccc(C(=O)O)cc2)C1=O)Nc1ccc(F)cc1`: the Potency in experiment [1] was 42.6 µM (active). Further, the Potency result in experiment [2], in experiment [3], in experiment [4] and in experiment [5] was “inactive” in each case.
As to `CCOC(=O)C1=C(C)N=c2s/c(=C\c3ccc(OCC(=O)O)cc3)c(=O)n2C1c1ccc(OC(C)C)cc1` (stereo not given), in experiment [1], the Potency is 75.7 µM (active). In addition, the Potency entry in experiment [2], in experiment [3], in experiment [4] and in experiment [5] was “inactive” each time.
`COc1ccc(N=C2NC(=O)S/C2=C\c2ccc(N(C)C)cc2)cc1`: the Potency entry in experiment [1], in experiment [2], in experiment [3], in experiment [4] and in experiment [5] was “inactive” throughout.
`Cc1noc(C)c1C(=O)N(CC(C)C)c1nc2ccccc2s1`: the Potency entry in experiment [1], in experiment [2], in experiment [3], in experiment [4] and in experiment [5] was “inactive” in each case.
With `CCOC(=O)c1[nH]c2ccc(OCC)cc2c1NC(=O)CN1CCN(c2ccccn2)CC1`, the Potency entry in experiment [1], in experiment [2], in experiment [3], in experiment [4] and in experiment [5] was “inactive” throughout.
For the molecule `CCOc1ccccc1OCC(=O)Nc1cc(S(=O)(=O)N2CCCCC2)ccc1N1CCN(CC)CC1`, the Potency entry in experiment [1], in experiment [2], in experiment [3], in experiment [4] and in experiment [5] was “inactive” throughout.
On to `Cc1ccc(N(C(=O)c2ccccc2Cl)C2=NC(C)CS2)c(C)c1` (stereo not given), for which the Potency entry in experiment [1] and in experiment [2] was “inactive” throughout. Besides, the activation is 5.24% [at 17.1 µM, percent relative to cAMP agonist control] in experiment [3] and 26.9% [at 30.8 µM] in experiment [5]. For the same molecule, in experiment [4], the activity change, negative = inhibition is -24.5% [at 30.8 µM].
As for `COc1ccc(-n2nnnc2C(c2ccccc2OC(F)(F)F)N2CCN(C/C=C/c3ccccc3)CC2)cc1` (stereo not given), the Potency result in experiment [1], in experiment [2], in experiment [3], in experiment [4] and in experiment [5] was “inactive” in each case.
On to `CC(=O)Nc1scc(-c2ccccc2)[n+]1-c1ccc(C)cc1`, for which the Potency result in experiment [1] and in experiment [2] was “inactive” each time. Also, the activation in experiment [3] was 11.2% [at 17.1 µM, percent relative to cAMP agonist control]; in experiment [5], 4.92% [at 30.8 µM]. In addition, the activity change, negative = inhibition in experiment [4] is -4.14% [at 30.8 µM].
In the case of `COc1ccc(/C=C2\SC(=S)NC2=O)cc1OS(=O)(=O)c1ccc(NC(C)=O)cc1`, the Potency in experiment [1] was 37.9 µM (active). For the same molecule, the Potency result in experiment [2], in experiment [3], in experiment [4] and in experiment [5] was “inactive” in each case.
Turning to `Cc1cc(C)c(S(=O)(=O)N2CCCC2)c(C)c1`, the Potency result in experiment [1], in experiment [2], in experiment [3], in experiment [4] and in experiment [5] was “inactive” in each case.
